# From PubChem BioAssay (NCATS)
# Records with an inconclusive call do not appear. Where a call stands in place of a potency, no number is given. Activity calls are given as the source filed them. The call rests on the fitted dose curve; in most records, active means well fitted cell-killing curve with a large enough effect; inconclusive means small, poorly fitted or top-dose-only effect; inactive means flat fitted curve, though single readings scatter.
# Assay: Cell Viability - LYMP2-013 (AID 970); further: nearly all actives have a fitted effect of over 55% in size
# Settings: LYMP2-013 lymphoblastoid cells viability; series mostly up to 92.2 µM
# Summary of the method: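 CellTiter-Glo luminescence (cellular ATP) read after 30 min at RT. Cells: human lymphoblastoid line, 2500/well, 24 hr compound exposure at 37 C. Tetraoctylammonium bromide positive control; AC50 via standard Hill fit of qHTS titrations.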
# Potency means the concentration at half of the fitted maximal effect.
row,SMILES,Potency
1,CCOCCOC(C)=O,inactive
2,COc1ccc(C(c2ccc(OC)cc2)C(Cl)(Cl)Cl)cc1,inactive
3,O=C(O)C(Cl)Cl,inactive
4,O=C(O)COc1ccccc1,inactive
5,O=[N+]([O-])c1c2ccccc2cc2ccccc12,inactive
6,CC(C)(O)C(=O)Nc1ccc([N+](=O)[O-])c(C(F)(F)F)c1,inactive
7,CN(C)NC(=O)CCC(=O)O,inactive
8,CCCCCCCCc1ccc(O)cc1,inactive
9,O=[N+]([O-])c1cc([N+](=O)[O-])c2ccccc2c1,inactive
10,CN(C)[C@@H]1C(=O)C(C(N)=O)=C(O)[C@@]2(O)C(=O)C3=C(O)c4c(O)cccc4[C@@](C)(O)[C@H]3[C@H](O)[C@@H]12,inactive
11,CC(=O)[O][Hg][c]1ccccc1,631 nM (active)
12,O=S(=O)(c1ccc(Cl)cc1)c1ccc(Cl)cc1,inactive
13,CCCCOC(=O)c1ccccc1C(=O)OCc1ccccc1,inactive
14,O=[N+]([O-])c1c(Cl)c(Cl)cc(Cl)c1Cl,inactive
15,COC(C)(C)CCCC(C)C/C=C/C(C)=C/C(=O)OC(C)C (stereo unspecified),inactive
16,Nc1ccc(Sc2ccc(N)cc2)cc1,inactive
17,Nc1ccc(Cl)cc1N,inactive
18,C=CC(=O)NCNC(=O)C=C,inactive
19,Cc1cc(O)ccc1Cl,inactive
20,C1CCC(NC2CCCCC2)CC1,inactive
21,CCCCC(CC)COC(=O)c1ccccc1C(=O)OCC(CC)CCCC (stereo unspecified),inactive
22,Nc1ccc([N+](=O)[O-])cc1,inactive
23,c1cc2ccc3cccc4ccc(c1)c2c34,inactive
24,OCCCBr,inactive
25,Nc1ccc(Cl)cc1,inactive
26,CCOP(=O)(NC(C)C)Oc1ccc(SC)c(C)c1 (stereo unspecified),inactive
